This is an account of results in PubChem BioAssay AID1963322 (National Center for Advancing Translational Sciences (NCATS), 2024).

Inconclusive results are not listed. Entries that show only a call come without a potency. Calls of active or inactive are those of the source. The call rests on the fitted dose curve.

For the assay, the target named is cAMP-dependent protein kinase catalytic subunit alpha (Homo sapiens) (UniProt P17612). In words: Protein Kinase A (PKA-HiBiT) SDR gain of signal screen. Put shortly:
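PKA-N-HiBiT enzyme at 10 nM final was preincubated with compounds for 30 min at room temperature, protected from light. Nano-Glo HiBiT reagent was then added for 10 min, and luminescence was read by CCD imager. H-89 served as positive control.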
In general terms: With HiBiT, luminescence reflects the tagged protein that the partner subunit can reach.

In the case of `Cc1ccccc1-n1c([C@H](C)Nc2nc(N)nc3nc[nH]c23)nc2cccc(C)c2c1=O`, the Potency entry was “inactive”. As for `COc1cc2ncnc(Oc3cccc(NC(=O)Nc4cc(C(C)(C)C(F)(F)F)on4)c3)c2cc1OC`, the Potency result is “inactive”.

For the compound `CNc1ncc2cc(-c3cc(NC(=O)NCCC(C)(C)C)c(F)cc3C)c(C)nc2n1`, the Potency entry is “inactive”. Regarding `COc1ccc(-n2c(C)c([N+](=O)[O-])c3ccc(O)cc32)cc1`, the Potency entry is “inactive”. The same measure for `CC(C)(C)n1nc(-c2cccc3ccccc23)c2c(N)ncnc21`: “inactive”. The same measure for `O=C(NCCO)c1cccc(-c2cc(Nc3ccc(OC(F)(F)F)cc3)ncn2)c1`: “inactive”; for `O=c1cc(N2CCOCC2)nc2c3ccccc3ccn12`: “inactive”. As for `CCNC(=O)Nc1ccc(-c2nc3c(c(N4CCOC[C@@H]4C)n2)CCN(c2ncccn2)C3)cc1`, the entry is “inactive”. `CCN1C(=O)CNc2ncc(-c3ccc(-c4ncn[nH]4)nc3C)nc21`: the Potency result is “inactive”. The same measure for `Cc1ccc(-n2nc(C(C)(C)C)cc2NC(=O)NCc2cc(F)ccc2Oc2ccc3c(cnn3CCO)c2)cc1`: “inactive”; for `O=S(=O)(/N=C/c1c(O)ccc2ccccc12)c1cccs1`: “inactive”; for `O=C1C(c2c(O)[nH]c3ccccc23)=Nc2ccccc21`: “inactive”. For the compound `Cc1sc2c(c1C)C(c1ccc(Cl)cc1)=N[C@@H](CC(=O)Nc1ccc(OCCOCCOCCOCCNc3cccc4c3C(=O)N(C3CCC(=O)NC3=O)C4=O)cc1)c1nnc(C)n1-2` (stereo partly specified), the Potency result was “inactive”. For `COC(=O)Nc1ccc(-c2nc(N3CCOCC3)c3cnn(C4CCN(C(=O)OC)CC4)c3n2)cc1`, the Potency entry is “inactive”. As for `CCN1CCN(Cc2ccc(NC(=O)c3ccc(C)c(NC(=O)c4cncc(-c5cccs5)c4)c3)cc2C(F)(F)F)CC1`, the entry is “inactive”; as for `COc1ccc(-n2c(SCC#N)nc3sc4c(c3c2=O)CCCC4)cc1`, “inactive”; as for `N#Cc1ccc2ncnc(NCCc3ccccc3)c2c1`, “inactive”.

`COc1cc2ncnc(-n3nc(-c4ccccn4)nc3N)c2cc1OC`: the Potency result was “inactive”. Take `Cc1[nH]nc2ncc(C(=O)N3CCC[C@H]3c3ccc(Cl)cc3)cc12`: the Potency was 12.4 µM (active). On to `Cc1cc(F)ccc1-c1nc(NCCN=C(N)NC#N)nc2c1ccc(=O)n2-c1c(F)cccc1F`, for which the Potency entry is “inactive”. As for `Cc1cc(C)c(/C=C2\C(=O)Nc3ccccc32)[nH]1`, the entry is “inactive”. In the case of `NC(=O)c1cccc(-c2cc(Nc3ccc(OC(F)(F)F)cc3)ncn2)c1`, the Potency result is “inactive”. The same measure for `COc1cc(N2CCC(O)CC2)ccc1Nc1nc(Nc2ccccc2S(=O)(=O)C(C)C)c2[nH]cnc2n1`: “inactive”; for `CC[C@@](C)(Nc1ccnc(-c2c[nH]c3ncccc23)n1)C(=O)NCC(F)(F)F`: 12 µM (active); for `N#Cc1cccc(-c2c[nH]c3ncnc(N4CCOCC4)c23)c1`: 13.4 µM (active). For `O=C1CCC(N2C(=O)c3ccccc3C2=O)C(=O)N1` (stereo unspecified), the Potency result was “inactive”. The same measure for `C[C@@H](NC(=O)c1ncnc(N)c1Cl)c1ncc(C(=O)Nc2cc(C(F)(F)F)c(Cl)cn2)s1`: “inactive”; for `C=CC(=O)Nc1cc2c(Nc3ccc(F)c(Cl)c3)ncnc2cc1OCCCN1CCOCC1`: “inactive”; for `Cc1cc(-c2cc(O)ccc2Cl)cc2nnc(Nc3ccc(OCCN4CCCC4)cc3)nc12`: “inactive”. Regarding `Cc1[nH]c(/C=C2\C(=O)Nc3ccc(S(=O)(=O)Cc4c(Cl)cccc4Cl)cc32)c(C)c1C(=O)N1CCC[C@@H]1CN1CCCC1`, the Potency result is “inactive”.

In the case of `COc1cc2c(cc1OC)-c1[nH]nc(Nc3cccc(F)c3)c1C2`, the Potency entry is “inactive”.
